Results: the supplement of paper PMC11628255, “Interference of metal ions on the bioluminescent signal of firefly, Renilla, and NanoLuc luciferases in high-throughput screening assays” (Frontiers in Chemistry, 2024)
± gives the standard deviation of the averaged measurements.

System: firefly luciferase (FLuc)
Assay: residual bioluminescent signal relative to negative (DMSO) control; higher = less interference (more residual luciferase signal)
Description: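 Purified luciferase (FLuc 10 nM + 10 uM D-luciferin; NLuc 10 pM + 10 uM furimazine; RLuc 50 pM + 2 uM coelenterazine) in 384-well plates; metal salt pre-incubated with enzyme 10 min at RT, substrate added and luminescence read after 10 min. Signal normalised to plate DMSO negative control (% N_VALUE = x/mean neg *100); triplicate wells at 0.01, 1 and 5 mM salt.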

[1] = metal salt concentration 0.01 mM, HEPES conditions (100 mM HEPES, 5 mM MgSO4, 10 uM ATP, pH 7.5)
[2] = metal salt concentration 0.01 mM, screening conditions (0.5 mM Tris, 50 mM glycine, 0.5 mM EDTA, 5 mM MgSO4, 10 uM ATP, pH 7.6)
[3] = metal salt concentration 1 mM, HEPES conditions (100 mM HEPES, 5 mM MgSO4, 10 uM ATP, pH 7.5)
[4] = metal salt concentration 1 mM, screening conditions (0.5 mM Tris, 50 mM glycine, 0.5 mM EDTA, 5 mM MgSO4, 10 uM ATP, pH 7.6)
[5] = metal salt concentration 5 mM, HEPES conditions (100 mM HEPES, 5 mM MgSO4, 10 uM ATP, pH 7.5)
[6] = metal salt concentration 5 mM, screening conditions (0.5 mM Tris, 50 mM glycine, 0.5 mM EDTA, 5 mM MgSO4, 10 uM ATP, pH 7.6)

Structure (SMILES) | residual bioluminescent signal [1] [%] | residual bioluminescent signal [2] [%] | residual bioluminescent signal [3] [%] | residual bioluminescent signal [4] [%] | residual bioluminescent signal [5] [%] | residual bioluminescent signal [6] [%]
[Cl][Sn][Cl] [tin(II) chloride] | 41.7 ± 13 | 90.8 ± 3.9 | 1.22 ± 0.41 | 0.369 ± 0.12 | 1.9 ± 0.62 | 0.553 ± 0.079
O=[N+]([O-])[O-].O=[N+]([O-])[O-].[Cu+2] [copper(II) nitrate] | 2.58 ± 1 | 108 ± 11 | 0.407 | 0.712 ± 0.4 | 0.95 ± 0.62 | 0.553 ± 0.32
O=[N+]([O-])[O-].[Ag+] [silver nitrate] | 1.36 ± 0.62 | 1.13 ± 0.6 | 1.36 ± 1.6 | 0.316 ± 0.079 | 1.49 ± 0.62 | 0.369 ± 0.17
O=[N+]([O-])[O-].O=[N+]([O-])[O-].[Ca+2] [calcium nitrate] | 70 ± 9.6 | 75.6 ± 6.7 | 67.2 ± 14 | 60.2 ± 8.9 | 29.2 ± 2.8 | 24.5 ± 3.4
O=[N+]([O-])[O-].O=[N+]([O-])[O-].[Ni+2] [nickel(II) nitrate] | 64.7 ± 8.8 | 71.2 ± 7.5 | 2.31 ± 1.6 | 0.501 ± 0.33 | 0.814 ± 0.41 | 0.58 ± 0.091
O=[N+]([O-])[O-].[Na+] [sodium nitrate] | 90 ± 7.6 | 79.1 ± 6.3 | 72.4 ± 18 | 71.7 ± 2.9 | 60 ± 13 | 50 ± 4.3
O=[N+]([O-])[O-].O=[N+]([O-])[O-].[Pb+2] [lead(II) nitrate] | 3.12 ± 1.6 | 93.3 ± 4.7 | 0.814 ± 0.41 | 0.685 ± 0.48 | 0.95 ± 0.23 | 0.343 ± 0.17
